# Data published in PubChem BioAssay AID1490 (National Center for Advancing Translational Sciences (NCATS), 2009).
# Where “and” joins values, the source holds several entries; their conditions need not be identical. Identical values can stand only once. About 11,000 (3.5%) of roughly 310,000 compounds were called active. Another 4% or so got no clear call; they are omitted. Many of the other results were omitted from the sample, so actives are more common in it than they were. Unmarked numbers belong to inactive results. Calls come from the whole dose curve; as a rule, active = well fitted inhibition curve with a large enough effect; inconclusive = small, poorly fitted or top-dose-only effect, or another doubt; inactive = no such curve, though single readings can be large or run the other way.
# Biological target: 4'-phosphopantetheinyl transferase ffp (Bacillus subtilis) (UniProt Q9F4F7)
# Assay: qHTS Assay for Inhibitors of Bacillus subtilis Sfp phosphopantetheinyl transferase (PPTase);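 note: the enzyme is Sfp with the accession as filed and its product quenches rhodamine fluorescence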;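 for largest response in the series, negative = inhibition: 0% = enzyme reaction without inhibitor and -100% = no enzyme wells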
# Details: Biochemical Sfp PPTase activity
# Text: Assay Submitter: Michael Burkart, University of California, San Diego
# Screening Center PI: Austin, C.P.
# Screening Center: NIH Chemical Genomics Center [NCGC]
# The covalent attachment of a phosphopantetheinyl (4'-PP) arm to a variety of synthases and other proteins is a key posttranslational protein modification. The 4'-PP is installed on the proteins post-translationally from coenzyme A (CoA) on a conserved serine residue by action of phosphopantetheinyl transferase (PPTase) enzymes. Phosphopantetheinylation is essential for synthase activity, and removal of the PPTase gene precludes natural product synthesis in microorganisms, or in the case of fatty acid biosynthesis, renders the organism unviable. PPTase enzymes belong to a distinct structural superfamily. Within bacteria, these enzymes are grouped into two classes based upon primary structure, the AcpS-Type and Sfp-Type PPTases.
# Sfp-type PPTases, corresponding to an activator of surfactin production in Bacillus subtilis, are responsible for modifying type I polyketide and nonribosomal peptide synthases of prokaryotes. Sfp-type PPTases are responsible for the activation of a variety of pathogen-associated virulence factors. Among these compounds are toxins such as mycolactone from Mycobacterium ulcerans, siderophores such as vibriobactin from Vibrio cholerae or mycobactin from Mycobacterium tuberculosis, as well as the mycolic acids which form the waxy cell wall of Mycobacteria. The biosyntheses of these natural products are considered attractive targets for drug design.
# In search of small molecule Sfp-PPTase inhibitors, a fluorescence quenching assay was developed for detection of Bacillus subtilis Sfp-PPTase enzymatic activity in a miniaturized high-throughput format. The consensus ybbr acceptor peptide […] was N-terminally labeled with Black Hole Quencher-2 (BHQ-2) and used in combination with rhodamine-labeled coenzyme A as a co-substrate.
# Inhibition of Sfp-PPTase was detected by recording the fluorescence intensity change over a 30-minute reaction period at a 525 nm excitation and 598 nm emission. Reagents were supplied by Michael Burkart and Timothy Foley, University of California at San Diego.
# This BioAssay deposition is for validation of the developed Sfp-PPtase assay.
# Assay Buffer: 50 mM Hepes-Na pH 7.6, 10 mM MgCl2, 0.01% Nonidet P-40, and 0.01% BSA.
# 3 uL of Sfp-PPTase enzyme (final concentration 15 nM) and 1 uL of substrate mixture (final concentration for rhodamine-CoA and BHQ-2-YbbR 5 uM and 12.5 uM, respectively) dispensed in columns 1, 2, 5 - 48. Columns 1 and 2 used to generate neutral control (uninhibited reaction)
# Three uL of reagents, consisting of buffer (in columns 3 and 4 as negative control) and Sfp-PPTase (in columns 1, 2, 5 - 48) were dispensed into 1,536-well Greiner black solid bottom plate. Compounds (23 nL) were transferred via Kalypsys pintool equipped with 1,536-pin array. The plate was incubated for 15 min at room temperature, followed by the addition of 1 uL substrate to start the reaction. The plate was then centrifuged at 1000 rpm for 15 seconds, and the fluorescence intensity recorded on a ViewLux High-throughput CCD imager (Perkin-Elmer) using standard BODIPY optics (525 nm excitation and 598 nm emission). The plate was then incubated for 30 minutes, and a second read on the ViewLux was performed. The fluorescence intensity difference over the 30-minute period was used to calculate the respective reaction rate for each well.
# Potency is the fitted concentration of half-maximal effect.
SMILES,"largest response in the series, negative = inhibition [%]",Potency
COc1cccc(C2Nc3cccc4cccc(c34)N2)c1,6.1,–
N#C/C(=C\c1ccc(N2CCOCC2)o1)C(=O)N1CCOCC1,-13.7,–
CCOC(=O)CSc1nnc(-c2ccco2)n1C,-9.26,–
Cc1cc(C)cc(NC(=O)C2CCN(c3nc(C)cc(C)n3)CC2)c1,9.84,–
Cc1ccc2c(c1)C(c1ccccc1)N(C(=O)c1ccc(F)cc1)CC(=O)N2 (centres undefined),-5.97,–
COc1ccc(N(CC(=O)NCc2ccc(F)cc2)C(=O)CCC(=O)Nc2nccs2)cc1,-11.5,–
Cc1ccc(S(=O)(=O)N2CCC(C(=O)NCC3CCCO3)CC2)cc1 (centres undefined),21.8,–
Cc1ccc(NS(=O)(=O)c2cn(C)c(=O)n(C)c2=O)c(C)c1,8.01,–
Cc1ccc(-c2ccc(/C=N/NC(=O)CN3CCOCC3)o2)cc1[N+](=O)[O-],–,50.1 µM (active)
O=C(Nc1sc2c(c1-c1nc3ccccc3[nH]1)CCCC2)C1CC1,11.4,–
C=CCn1c(=S)[nH]c2nc3c(cc2c1=O)COC(C)(C)C3,-7.89,–
c1coc(-c2nc3nc4ccccc4n3nc2-c2ccco2)c1,–,39.8 µM (active)
O=C(O)c1cccc2c1C(=O)N(C1CCCC1)C2,17.2,–
CCOC(=O)c1c(NC(=O)Cn2nc(C(F)(F)F)cc2C)sc2c1CCC2,-2.66,–
O=C(N/N=C/c1ccc(O)c2ccccc12)c1cccnc1,7.11,–
Cc1cc(C(=O)N/N=C/c2ccc(O)c([N+](=O)[O-])c2)c(C)n1-c1ccc(F)cc1,-9.8,–
COc1cccc(OC)c1C(=O)NC(=S)NCc1ccco1,-3.61,–
CCc1ccccc1NC(=O)CSc1nnc([C@@H](NC(=O)OC(C)(C)C)C(C)CC)o1 (some centres undefined),6.3,–
Cc1coc2c1c(C)cc1oc(=O)c(CC(=O)NCC(=O)N[C@H](C(=O)O)C(C)C)c(C)c12,1.89,–
CC(C)c1ccc(-c2nn[nH]n2)cc1,21.7,–

SMILES,"largest response in the series, negative = inhibition [%]",Potency
COc1ccc(N2CCN(c3ccc([N+](=O)[O-])cc3Cl)CC2)cc1,2.35,–
CC1CCN(C(=S)c2cccc([N+](=O)[O-])c2)CC1,–,44.7 µM (active)
CCOC(=O)CSC1=C(C#N)C(c2sccc2C)CC(=O)N1 (centres undefined),10.2,–
CCOCCCNC(=O)C1(O)c2cc(Br)ccc2NC(=O)N1c1ccc(C)c(C)c1 (centres undefined),-2.61,–
Cc1c(Cl)cccc1NC(=S)NCc1ccc2c(c1)OCO2,0.527,–
O=C(CN1CCCC1)Nc1sc2c(c1C(=O)Nc1ccccc1)CCCC2,-1.37,–
CCOc1cccc(NC(=O)C2CCCN(S(=O)(=O)c3ccc(OC)cc3)C2)c1 (centres undefined),-5.07,–
CCOC(=O)c1c(NC(=O)CSc2nccc(=O)[nH]2)sc(C)c1C,2.75,–
CCOC(=O)C(Sc1ncc(C#N)c(N)n1)C(C)C (centres undefined),–,56.2 µM (active)
Cc1nc(C)c(-c2csc(NCCc3ccccc3)n2)s1,–,50.1 µM (active)
Cc1nnc(SCC(=O)Nc2cccc(N)c2)n1-c1ccccc1,20,–
COc1ccc(C=Nc2cccc3ncccc23)cc1,-8.45,–
NC(=O)c1c(NC(=O)c2ccccc2)sc2c1CCCC2,4.07,–
O=C(NCc1ccccc1)C(c1cccnc1)N(C(=O)c1csnn1)c1ccc(F)cc1 (centres undefined),19.5,–
Cc1ccc(C(=O)NCCN2CCOCC2)cc1C,11.9,–
COc1cc(OC)c(NS(=O)(=O)c2cn(C)cn2)cc1Cl,14.3,–
O=C(/C=C/c1ccco1)Nc1ccc(Oc2ccccc2)cc1,2.06,–
CC(C)NC(=O)C(=O)N/N=C/c1ccco1,13,–
COc1cc(CN2CCN(Cc3ccc(C)cc3)CC2)c([N+](=O)[O-])cc1OC,–,56.2 µM (active)
CCOC(=O)c1c(N)sc(C(C)=O)c1C,-34.1,–

SMILES,"largest response in the series, negative = inhibition [%]",Potency
O=C(NN1C(=O)C2C3C=CC(O3)C2C1=O)c1ccccc1 (centres undefined),–,44.7 µM (active)
Cc1ccc(S(=O)(=O)N2CCN(C(=O)N3CCOCC3)CC2)c(C)c1,12,–
Cc1cccc(C(=O)NC(=S)N(C)C2CCCCC2)c1,17.9,–
CCn1c2ccc(F)cc2c2nnc(SCCN3CCOCC3)nc21,-2.54,–
COc1ccc(N2CCN(C(=O)c3ccc(N4CCCCS4(=O)=O)cc3)CC2)cc1,1.49,–
COc1ccc(CCNc2nc(-c3cccc(NC(C)=O)c3)cs2)cc1OC,-23.9,–
O=C(c1cccnc1)N1CCN(S(=O)(=O)c2cccs2)CC1,2.77,–
Cc1ccc(C(=O)O/N=C(\N)c2ccccn2)cc1Cl,2.02,–
Cn1c(CC2Sc3ccccc3NC2=O)nnc1SCC(=O)c1ccc(Cl)cc1 (centres undefined),–,44.7 µM (active)
CC[C@H](C)[C@H](NC(=O)[C@H](Cc1cnc[nH]1)NC(=O)[C@@H](N)CCC(=O)O)C(=O)N1CCC[C@H]1C(=O)N[C@@H](C)C(=O)O,3.28,–
CC(C)(C)c1ccc(C(CC(=O)O)NS(=O)(=O)Cc2ccccc2)cc1 (centres undefined),-0.492,–
Cc1ccc(-n2nc(-c3ccco3)cc2C(=O)NCc2cccnc2)cc1,–,10 µM (active)
C=C(Cl)COC(=O)C1C2C=CC(C2)C1C(=O)O (centres undefined),-7.02,–
Cc1ccc(CNC(=O)C2(C(F)(F)F)C/C(=C\Cc3ccccc3)CCCO2)o1 (centres undefined),–,35.5 µM (active) and 50.1 µM (active)
Cc1cc(F)ccc1N1CCC(N2CCN(C)C(CCO)C2)CC1 (centres undefined),6.62,–
O=C(N/N=C/c1ccccn1)c1cccc(NC(=O)c2ccc(Cl)cc2)c1,10.1,–
O=C(O)c1cc(S(=O)(=O)N(Cc2ccccc2)c2ccccc2)ccc1Cl,19,–
c1ccc(NCc2cccc3ccccc23)nc1,-7.37,–
Fc1ccc(Nc2nnns2)cc1,–,8.91 µM (active)
